F508del corr: CFTR F508del correction in bronchial cells; CFBE cells, YFP halide quenching; stimulated with forskolin plus potentiator P3; % fluorescence drop versus neutral controls; activity (quench increase), % at 7.58 µM; 0.36% of 350,000 active; AID 720511;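 active = mean added fluorescence quench of at least 8% versus neutral control, with both replicates also reaching 8%; inconclusive = only one of the mean or replicate conditions met; inactive = mean below 8% and not both replicates reaching 8%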;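 note: cells transiently co-express mutant CFTR-F508del with the halide-sensitive YFP; corrector assay measuring rescue of mutant channel to the surface after 24 h compound exposure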
Env fusion inh: inhibitors of HIV Env-mediated cell fusion | HeLa-JRFL Env/CEM21 cell fusion, luciferase | inhibition, % at 12.3 µM | 1.1% of 360,000 active | AID 651610;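 active = mean replicate inhibition score of at least 50 and every replicate individually at or above 50; inconclusive = only one of the two criteria met; inactive = mean below 50 and not all replicates reaching 50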
Wnt act: activates Wnt/beta-catenin signaling in a reporter cell assay | activator, plate reader | activation, % at 9.35 µM | 1.2% of 300,000 active | AID 743398; in the data active = activation above about 30%, passing the limit was not always enough; inconclusive = no clear call, values can overlap the other calls
INS-1E GSIS act: GLuc luminescence reporter in INS-1E cells, primary screen for activators of glucose-dependent secretion of insulin | activation, % at 16.6 µM | 0.61% of 370,000 active | INS-1E GLuc reporter insulin secretion, 2-3 h;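 active = lowest replicate activation of at least 40%, so every replicate reaches that level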
MITF act: MITF TRPM1 promoter activation in melanoma cells. SK-MEL-5 TRPM1-promoter luciferase, 24 h; % of positive control, neutral wells = 0. activation, % at 12.5 µM. 0.75% of 300,000 active. AID 588334;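 active = mean activation of at least 80% with every replicate also reaching 80%; inconclusive = mean reaches 80% but some replicate falls short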
Each line names hits and unclear results; the compound was inactive in the other large screens; [ ] = another dose, or the depositor's remark. Shown are actives, neighbours in structure and some others; about 2.7% of the full set was active somewhere.

COc1ccccc1NC(=O)c1cnc(SCC(=O)NCC2CCCO2)n(C)c1=O (stereo not drawn)	Wnt act 32.3
Cn1c(=O)oc2cc(S(=O)(=O)N3CCCCC3)ccc21	none
COc1ccc(-c2cc(C(=O)NCC3CCCO3)on2)cc1OC (stereo not drawn)	none
Cc1noc(C)c1S(=O)(=O)N(C)C[C@H]1OCCCC[C@@H](C)Oc2ccc(NC(=O)Nc3ccc(C(F)(F)F)cc3)cc2C(=O)N([C@@H](C)CO)C[C@H]1C	none (no result: Wnt act, MITF act)
CCn1c(C)nc2cc(C(=O)N/N=C/c3ccccc3C)ccc21	none
CN(C)C(=O)C[C@H]1C=C[C@H](NC(=O)NC2CCCC2)[C@@H](CO)O1	none (no result: Wnt act, MITF act)
CN(C)C(=O)c1ccc(-c2ccc(C3[C@@H]4CN(C(=O)C5CCCCC5)C[C@H]3N4)cc2)cc1 (stereo partly drawn)	none (no result: Env fusion inh, Wnt act, MITF act)
O=c1[nH]c(=S)[nH]c2c1C(c1ccc(Cl)c(Cl)c1)OC(CCc1ccccc1)C2 (stereo not drawn)	none (no result: MITF act)
CC(OC(=O)c1ccc(Cl)nc1)C(=O)NC(C)(C)C (stereo not drawn)	F508del corr 10
Cc1cc(C(=O)CN2CCN(CC(=O)Nc3ccc(F)cc3)CC2)c(C)n1C1CC1	F508del corr 22.6
COc1ccc(NC(=O)Nc2ccc3c(c2)C(=O)N([C@H](C)CO)C[C@H](C)[C@H](CN(C)Cc2ccccc2)OCCCC[C@H](C)O3)cc1	Env fusion inh 74[16.7 µM] (no result: Wnt act, MITF act)
O=C1NN(c2cccc(Br)c2)C(=O)/C1=C\c1ccc(O)cc1	F508del corr 8.6
O=C(NCC[C@H]1CC[C@H](NS(=O)(=O)c2ccc(Oc3ccccc3)cc2)[C@@H](CO)O1)C1CC1	none (no result: Wnt act, MITF act)
CCCNC(=O)N1CC2(CCN(CC3CCCC3)CC2)c2c(n(C)c3cc(OC)ccc23)[C@H]1CO	none (no result: Env fusion inh, Wnt act, MITF act)
O=C(O)c1ccc(-n2ncc3c2/C(=C\c2cccc([N+](=O)[O-])c2)CC3)cc1	MITF act 113
CCc1ccc(C(=O)NC2CCCCC2)s1	MITF act 96 (no result: F508del corr, Wnt act, INS-1E GSIS act)
Cc1cc(C(=O)CN2C(=O)NC3(CCCCC3)C2=O)c(C)n1Cc1ccco1	Wnt act 73, MITF act inconclusive
Cc1noc(C)c1NC(=O)N(C)C[C@H]1OCCCC[C@@H](C)Oc2ccc(NC(=O)NC3CCCCC3)cc2C(=O)N([C@@H](C)CO)C[C@H]1C	none (no result: Wnt act, MITF act)
COCCn1c(SC(C)C(=O)NC2CCCCC2C)nc2ccccc2c1=O (stereo not drawn)	Env fusion inh 75.3
CCC(=O)NC(=S)Nc1ccc(-c2nc3ccc(C)cc3s2)cc1	Wnt act 36.5, MITF act 113.0 (no result: F508del corr)
Cc1cccnc1NC(=O)c1ccc(S(=O)(=O)N2CCCCC2)cc1	INS-1E GSIS act 41
CO[C@@H]1CC[C@H]2CCOc3ccc(C#N)cc3C(=O)N(C)C[C@H](C)C(=O)N(C)C[C@@H]1O2	none (no result: F508del corr, Wnt act, MITF act)
N#Cc1nc(NCC(F)F)nc(Nc2cc(F)cc(F)c2)n1	F508del corr 8.0
CC(=O)c1sc(NC(=O)CCNC(=O)c2ccco2)nc1-c1ccccc1	Env fusion inh 62
COc1ccc(NC(=O)C2CCN(c3nc(-c4ccc(OC)cc4)no3)CC2)cc1	none (no result: MITF act)
CN(CC(=O)Nc1ccccc1Br)C(=O)c1cc2c(s1)CCCCC2	Wnt act 42.7, MITF act inconclusive
S=C1Nc2ccccc2CS1	none (no result: MITF act)
O=c1c(O)cccc2cc(O)c(O)c(O)c12	Env fusion inh 56
O=C(NCCC1CCCCN1S(=O)(=O)c1ccccc1)C(=O)NCc1cccnc1 (stereo not drawn)	none
C[C@H](CO)N1C[C@H](C)[C@@H](CN(C)Cc2ccc(C(=O)O)cc2)Oc2ccc(NC(=O)C3CC3)cc2C1=O	none (no result: Wnt act, MITF act)
COc1ccc2c(c1)CCc1c(C(=O)NC3CCCCC3)noc1-2	MITF act 91 (no result: F508del corr, Wnt act)
COc1ccc(C[C@@H]2CCc3cnnn3COC[C@@H](c3ccccc3)NC2=O)cc1	none (no result: F508del corr, Wnt act, MITF act)
CCOC(=O)c1c(-c2ccc(-c3ccccc3)cc2)csc1NC(=O)CNCCN(C)C	INS-1E GSIS act 180.1
C=C1C(=O)[C@]23C[C@H]1CCC2[C@@]1(C)C(C[C@@H]3O)[C@](C)(C(=O)OC)CC[C@@H]1OC(C)=O (stereo partly drawn)	INS-1E GSIS act 134.0 (no result: MITF act)
O=C(Nc1ccc(F)cc1)C1CCCN1S(=O)(=O)c1ccc(Br)cc1 (stereo not drawn)	Env fusion inh 81
C#CC1(O)CCC2C3CCC4=C(CCC(=O)C4)C3CCC21C (stereo not drawn)	Env fusion inh 62
COc1cc2sc3cc(NCC[C@@H]4CCCN4C)ccc3c(=O)c2cc1OC	MITF act 97
CO[C@H]1CN(C)C(=O)c2cc(NC(C)=O)ccc2OC[C@H](C)N(CC2CCCCC2)C[C@@H]1C	none (no result: Wnt act, MITF act)
